Compounds without any hit were thinned out: in the full panel of roughly 83,000, 20% have a hit.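 The test compound was applied at a single concentration to cells in 96-well plates for 48 hours, and percent growth was recorded.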 A number with no mark means an inactive call. Activity calls are given as the source filed them. Rule for the calls: active = growth percent below 10; inactive = the rest.

Holding throughout (assay): NCI-60 one-dose screen, 48 h (100 = growth as untreated, 0 = no growth, -100 = all killed)
The test system of one experiment is K-562 leukemia. The following applies: 10 µM unless noted.
The subject of another experiment is MALME-3M melanoma. Particulars: 10 µM unless noted.
Another experiment concerns RXF 393 renal. The following applies: 10 µM unless noted.
In the next experiment the test system is SF-295 CNS. Particulars: 10 µM unless noted.
Another experiment has as its system UACC-257 melanoma. The following applies: 10 µM unless noted.
The test system of another experiment is HCT-15 colon. The following applies: 10 µM.
The next experiment deals with UACC-62 melanoma. Particulars: 10 µM unless noted.
A further experiment relates to LOX IMVI melanoma. The following applies: 10 µM unless noted.
Another experiment concerns SK-MEL-2 melanoma. The following applies: 10 µM unless noted.
Another experiment concerns TK-10 renal. Particulars: 10 µM unless noted.
The subject of another experiment is ACHN renal. The following applies: 10 µM unless noted.
The subject of the next experiment is A498 renal. The following applies: 10 µM unless noted.
A further experiment deals with HL-60(TB) leukemia. The following applies: 10 µM unless noted.
A further experiment has as its system MOLT-4 leukemia. Particulars: 10 µM.
The test system of another experiment is OVCAR-8 ovarian. Particulars: 10 µM unless noted.
In another experiment the test system is OVCAR-4 ovarian. The following applies: 10 µM unless noted.
The subject of another experiment is NCI/ADR-RES ovarian. The following applies: 10 µM unless noted.
In a further experiment the test system is T-47D breast. Particulars: 10 µM unless noted.
In another experiment the test system is BT-549 breast. Particulars: 10 µM.
A further experiment deals with HCC-2998 colon. Particulars: 10 µM unless noted.

Turning to `Oc1ccc(O)c2c1C1(Cl)C(Cl)=C(Cl)C2(Cl)C1(Cl)Cl`, the growth was 27.5% with K-562 leukemia; 20% in the experiment on MALME-3M melanoma; 29.8% in the experiment on RXF 393 renal; 21.7% with SF-295 CNS; 46.6% in the experiment with UACC-257 melanoma; 45.3% in the experiment with HCT-15 colon. Also, the growth was 37.1% with UACC-62 melanoma; 43.1% in the experiment on LOX IMVI melanoma; 31.3% in the experiment with SK-MEL-2 melanoma; 75.4% in the experiment with TK-10 renal; 48.2% in the experiment on ACHN renal; 34.9% in the experiment on A498 renal. Further, the growth was 31% in the experiment with HL-60(TB) leukemia; 54.3% in the experiment with MOLT-4 leukemia; 74% with OVCAR-8 ovarian; 54.1% with OVCAR-4 ovarian; 40.5% with NCI/ADR-RES ovarian; 19.4% in the experiment with T-47D breast. Moreover, in the experiment on BT-549 breast, the growth was 29.2%.
`COC(=O)C[Se]C(=O)c1ccccc1OC(C)=O`: the growth was 79% in the experiment on K-562 leukemia; 69.9% in the experiment with MALME-3M melanoma; 78.9% with RXF 393 renal; 53.3% with SF-295 CNS; 59.7% in the experiment on UACC-257 melanoma; 46.4% in the experiment on HCT-15 colon. The growth in the experiment on UACC-62 melanoma is 77.8%; with LOX IMVI melanoma it was 59.6%; with SK-MEL-2 melanoma, 87.4%; with TK-10 renal, 93.1%; in the experiment with ACHN renal, 72%; in the experiment on HL-60(TB) leukemia, -4.01% (active). In addition, the growth was 86% in the experiment on MOLT-4 leukemia; 45.4% in the experiment with OVCAR-8 ovarian; 54.4% with OVCAR-4 ovarian; 24.2% in the experiment with NCI/ADR-RES ovarian; 84.5% in the experiment on T-47D breast; 71.9% in the experiment with BT-549 breast. For the same compound, in the experiment on HCC-2998 colon, the growth is 62.1%.
For `O=C(/C=C/c1ccccc1)N[C@@H](CO)Cc1cnc[nH]1`, the growth is 107% in the experiment on K-562 leukemia; 110% in the experiment with MALME-3M melanoma; 118% with RXF 393 renal; 98.9% in the experiment on SF-295 CNS; 98.6% in the experiment with HCT-15 colon; 110% in the experiment on UACC-62 melanoma. The growth with LOX IMVI melanoma is 97.2%; with SK-MEL-2 melanoma, 102%; in the experiment with TK-10 renal, 93.5%; in the experiment on ACHN renal it was 96.4%; with A498 renal, 115%; with HL-60(TB) leukemia it was 98.8%. The growth in the experiment with MOLT-4 leukemia was 93.8%; in the experiment on OVCAR-8 ovarian it was 99.8%; in the experiment on OVCAR-4 ovarian, 96.8%; with NCI/ADR-RES ovarian it was 98%; in the experiment on T-47D breast, 104%; with BT-549 breast it was 103%. The growth in the experiment on HCC-2998 colon was 112%.
For `O=C(NCCNC(=O)c1ccc([As](O)O)cc1)c1ccc([As](O)O)cc1`, the growth in the experiment on K-562 leukemia is 116%; in the experiment on MALME-3M melanoma, 108%; with RXF 393 renal, 105%; in the experiment with SF-295 CNS, 107%; in the experiment with UACC-257 melanoma, 103%; with HCT-15 colon, 107%. Further, the growth with UACC-62 melanoma was 99.7%; in the experiment on LOX IMVI melanoma, 90.3%; in the experiment on SK-MEL-2 melanoma it was 103%; in the experiment on TK-10 renal, 111%; in the experiment with ACHN renal, 106%; in the experiment on A498 renal it was 92%. Besides, the growth is 105% in the experiment with HL-60(TB) leukemia; 109% in the experiment on MOLT-4 leukemia; 103% with OVCAR-8 ovarian; 105% with OVCAR-4 ovarian; 101% in the experiment on NCI/ADR-RES ovarian; 100% in the experiment on T-47D breast. Moreover, the figures for the growth in the experiment on BT-549 breast and in the experiment with HCC-2998 colon were 111% and 100%, respectively.
Take `CC(CC(C#N)(c1ccccc1)c1ccccc1)N1CCOCC1` (stereo not given): the growth in the experiment on K-562 leukemia was 83.5%; in the experiment on MALME-3M melanoma, 120%; in the experiment on RXF 393 renal, 112%; with UACC-257 melanoma, 106%; in the experiment with HCT-15 colon it was 102%; in the experiment on UACC-62 melanoma it was 80.4%. The growth in the experiment with LOX IMVI melanoma was 102%; in the experiment with SK-MEL-2 melanoma, 101%; in the experiment with TK-10 renal, 105%; in the experiment on ACHN renal, 102%; in the experiment on A498 renal it was 88.8%; with HL-60(TB) leukemia it was 86.4%. In addition, the growth in the experiment with MOLT-4 leukemia is 82.3%; with OVCAR-8 ovarian it was 108%; with OVCAR-4 ovarian, 108%; in the experiment on NCI/ADR-RES ovarian, 106%; with T-47D breast, 90%; in the experiment on BT-549 breast, 111%.
Consider `O=C(CCl)NCNC(=O)CCl`, for which the growth in the experiment on K-562 leukemia was 98.9%; in the experiment with MALME-3M melanoma, 114%; in the experiment with RXF 393 renal it was 107%; in the experiment with SF-295 CNS it was 56.5%; in the experiment with UACC-257 melanoma it was 76.5%; with HCT-15 colon it was 91.4%. In addition, the growth with UACC-62 melanoma was 82%; in the experiment on SK-MEL-2 melanoma, 90.4%; in the experiment with TK-10 renal, 105%; in the experiment with ACHN renal, 94.5%; in the experiment with A498 renal, 109%; in the experiment with HL-60(TB) leukemia, 102%. Moreover, the growth in the experiment with MOLT-4 leukemia is 90.4%; with OVCAR-8 ovarian it was 92.4%; in the experiment on OVCAR-4 ovarian, 77.4%; in the experiment on NCI/ADR-RES ovarian, 103%; in the experiment with T-47D breast it was 92.6%; in the experiment on BT-549 breast, 86.7%. Also, in the experiment on HCC-2998 colon, the growth is 111%.
Consider `N#C[Se]CCCNS(=O)(=O)C1CC2C=CC1C2` (stereo not given), for which the growth is 5.87% (active) in the experiment with K-562 leukemia; -55.5% (active) in the experiment with MALME-3M melanoma; -90% (active) in the experiment on RXF 393 renal; -80.7% (active) with SF-295 CNS; -55.3% (active) with UACC-257 melanoma; -1.27% (active) with HCT-15 colon. The growth in the experiment with UACC-62 melanoma was -54.1% (active); in the experiment with LOX IMVI melanoma, -76.8% (active); in the experiment on SK-MEL-2 melanoma it was -24.4% (active); in the experiment on TK-10 renal, -66.4% (active); in the experiment with ACHN renal, -67% (active); in the experiment with HL-60(TB) leukemia, -41.1% (active). In addition, the growth in the experiment with MOLT-4 leukemia is 5.9% (active); with OVCAR-8 ovarian, -27.1% (active); in the experiment with OVCAR-4 ovarian, 10%; in the experiment with NCI/ADR-RES ovarian, -3.8% (active); in the experiment with T-47D breast, 30.6%; in the experiment on BT-549 breast, -71.3% (active). Besides, in the experiment with HCC-2998 colon, the growth is 4.61% (active).
In the case of `COc1cccc2c1C(=O)c1c(O)c3c(c(O)c1C2=O)CC(O)(/C(C)=N/NC(=O)CCC(=O)N/N=C(\C)C1(O)Cc2c(O)c4c(c(O)c2C(OC2CC(N)C(O)C(C)O2)C1)C(=O)c1c(OC)cccc1C4=O)CC3OC1CC(N)C(O)C(C)O1` (stereo not given), the growth was -60.2% [5 µM] (active) with K-562 leukemia; -99.1% [5 µM] (active) in the experiment on MALME-3M melanoma; -56.7% [5 µM] (active) in the experiment with RXF 393 renal; -32.8% [5 µM] (active) with SF-295 CNS; -17.8% [5 µM] (active) with UACC-257 melanoma; -85.4% [5 µM] (active) in the experiment with UACC-62 melanoma. The growth was -35.3% [5 µM] (active) in the experiment with LOX IMVI melanoma; -54.3% [5 µM] (active) with SK-MEL-2 melanoma; -43.1% [5 µM] (active) in the experiment on TK-10 renal; -34.9% [5 µM] (active) in the experiment on ACHN renal; -69.1% [5 µM] (active) with A498 renal; -41.9% [5 µM] (active) in the experiment with HL-60(TB) leukemia. Also, the growth in the experiment with OVCAR-8 ovarian was 13.1% [5 µM]; with OVCAR-4 ovarian it was -13.5% [5 µM] (active); in the experiment on NCI/ADR-RES ovarian, 71.8% [5 µM]; in the experiment on T-47D breast, -24.2% [5 µM] (active); with HCC-2998 colon, -94.5% [5 µM] (active).

The values above are taken from PubChem BioAssay (NCI).
